# Inconclusive results are not listed. Active and inactive are the calls of the source. How the source made its calls: active means hit-call score of the fitted dose curve at least 0.9, where 1 is the maximum; inconclusive means response in the unintended direction; inactive means score below 0.9.
# Biological target: human Matrix Metalloproteinase-7 (MMP7), MMP7 (gene 4316) (UniProt P09237)
# Experiment: NVS_ENZ_hMMP7: NovaScreen (NVS) Enzymatic Assay for human Matrix Metalloproteinase-7 (MMP7) (AID 2283183)
# Procedure: NVS_ENZ_hMMP7 is a biochemical, single-readout assay that uses extracted gene-proteins in a cell-free assay. Measurements were taken 1 hour after chemical dosing in a 96-well plate.NVS_ENZ_hMMP7 is one of one assay component(s) measured or calculated from the NVS_ENZ_hMMP7 assay. It is designed to make measurements of enzyme activity, a form of enzyme reporter, as detected with fluorescence intensity signals by Fluorescence technology.Data from the assay component NVS_ENZ_hMMP7 was analyzed into 1 assay endpoint. This assay endpoint, NVS_ENZ_hMMP7, was analyzed in the positive analysis fitting direction relative to DMSO as the negative control and baseline of activity. Using a type of enzyme reporter, loss-of-signal activity can be used to understand changes in the enzymatic activity as they relate to the gene MMP7. Furthermore, this assay endpoint can be referred to as a primary readout, because this assay has produced multiple assay endpoints where this one serves a enzymatic activity function. To generalize the intended target to other relatable targets, this assay endpoint is annotated to the protease intended target family, where the subfamily is matrix metalloproteinase.
# Binding assays used specific radioligands (tritiated, iodinated) with non-radioactive competitive displacement ligands in agonist or antagonist protocols (as indicated) and various reference compounds and inhibitors to titrate specific binding to receptors and transporters. Most enzyme assays (CYPs, kinases, phosphatases, proteases, HDACs) used recombinant protein and specific substrates (fluorescence mostly, some colorimetric and radioactive) and inhibitors, followed by a biochemical separation of substrate and product. All assays for the biochemical HTS were initially run in duplicate at a single concentration (10 uM for CYP450 assays and 25 uM for all others). Assay-chemical combinations meeting a pre-defined threshold (e.g., 30% inhibition and other criteria defined below) were then run in singleton concentration-response format with maximum concentration of 20 uM for CYPs and 50 uM for all others. Each assay was run with positive and negative controls, and concurrent controls on every plate. The follow-up (secondary) screen tested active chemical-pairs in concentration series, as well as a few additional assays not tested in the primary screen, some selected negative inactives, and several cases re-run in the concentration series for confirmatory purposes.
# Chain of human Matrix Metalloproteinase-7 (MMP7), MMP7 (gene 4316) (P09237 whole entry, looked up): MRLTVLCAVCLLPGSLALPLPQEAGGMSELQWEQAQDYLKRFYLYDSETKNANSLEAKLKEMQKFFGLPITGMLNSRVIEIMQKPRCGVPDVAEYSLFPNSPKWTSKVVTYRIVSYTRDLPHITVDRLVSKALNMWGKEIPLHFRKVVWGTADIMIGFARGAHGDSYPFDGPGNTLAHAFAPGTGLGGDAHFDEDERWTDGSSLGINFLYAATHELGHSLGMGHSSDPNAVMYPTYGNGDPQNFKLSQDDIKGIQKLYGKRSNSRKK
row,Structure (SMILES),outcome
1,OC[C@@H](O)[C@@H](O)[C@H](O)[C@H](O)CO,inactive
2,Nc1ccc(S(=O)(=O)c2ccc(N)cc2)cc1,inactive
3,CN1CCN(Cc2cc(-c3ccc4[nH]c(=O)oc4c3)co2)[C@@H](c2ccc(F)cc2)C1,inactive
4,O=[N+]([O-])C(CO)(CO)CO,inactive
5,C[Si]1(C)O[Si](C)(C)O[Si](C)(C)O[Si](C)(C)O1,inactive
6,CC=Cc1ccc(O)c(OC)c1,inactive
7,Cc1oc(-c2ccccc2)nc1CCOc1cccc2c1ccn2CCC(=O)O,inactive
8,CN[C@H]1CC[C@@H](c2ccc(Cl)c(Cl)c2)c2ccc(S(N)(=O)=O)cc21,inactive
9,CCCCCCC(=O)OCC,inactive
10,CC(C)(C)c1cc(O)c(C(C)(C)C)cc1O,inactive
11,CNC(=O)[C@H]1O[C@@H](n2cnc3c(NCc4cc(Cl)ccc4OCc4cc(C)no4)ncnc32)[C@H](O)[C@@H]1N,inactive
12,CCCCCCCCCCCC(=O)OC,inactive

# From PubChem BioAssay (EPA / NIEHS)
